Reference: PubChem BioAssay AID1159580 (chemical genetic matrix, 2015)
Out of some 5,500 compounds screened, about 2,000 (36%) were called active. Not shown: some 18% with an inconclusive outcome. No stated cut-off is given here; in the data, active means normalized growth mostly below about 0.91 (no sharp cut-off); inconclusive means no clear call, values can overlap the other calls; inactive means mostly above about 0.92. The list shows a part of the results.

Experiment: chemical genetic growth profiling, strain panel (AID 1159580);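 further: tested at 20 µM; growth read once vehicle control cultures reached saturation at 30 °C; 1 = growth at the plate median or of vehicle wells; lower values mean less growth of the strain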
Details: S. cerevisiae deletion strains, growth OD

Measured: normalized growth

CC[C@H](CO)Nc1nc(NCc2ccccc2)c2ncn(C(C)C)c2n1
inactive: locus YAL013W, strain DEP1, hits give low values 1.01 | locus YAL040C, strain CLN3, hits give low values 0.992 | locus YCL061C, strain MRC1 (second series), hits give low values 1 | locus YDR150W, strain NUM1, hits give low values 0.992 | locus YDR363W, strain ESC2, hits give low values 0.991 | locus YER002W, strain NOP16, hits give low values 1.03 | locus YGR078C, strain PAC10, hits give low values 0.995 | locus YGR229C, strain SMI1, hits give low values 1.04 | locus YMR307W, strain GAS1, hits give low values 0.967 | locus YNL128W, strain TEP1, hits give low values 1.03 | locus YNL153C, strain GIM3, hits give low values 1 | locus YNL175C, strain NOP13, hits give low values 1 | locus YNL197C, strain WHI3, hits give low values 1 | locus YNL224C, strain SQS1, hits give low values 1.01 | locus YNL322C, strain KRE1, hits give low values 1.02 | locus YOR083W, strain WHI5 (second series), hits give low values 1.01 | locus YPL241C, strain CIN2, hits give low values 0.997
